FBW7 activator: human FBW7 E3 ligase activation, primary screen | AlphaScreen FBW7–phospho-cyclin E peptide binding, activator screen | AID 1259310 | 0.13% of 650,000 active | normalized activity (activation), % at 26.1 µM; in the data active = normalized activity above about 1.9%;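 also: purified mutant Fbw7 with reduced substrate affinity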
Target sequence (Q969H0 whole entry, looked up): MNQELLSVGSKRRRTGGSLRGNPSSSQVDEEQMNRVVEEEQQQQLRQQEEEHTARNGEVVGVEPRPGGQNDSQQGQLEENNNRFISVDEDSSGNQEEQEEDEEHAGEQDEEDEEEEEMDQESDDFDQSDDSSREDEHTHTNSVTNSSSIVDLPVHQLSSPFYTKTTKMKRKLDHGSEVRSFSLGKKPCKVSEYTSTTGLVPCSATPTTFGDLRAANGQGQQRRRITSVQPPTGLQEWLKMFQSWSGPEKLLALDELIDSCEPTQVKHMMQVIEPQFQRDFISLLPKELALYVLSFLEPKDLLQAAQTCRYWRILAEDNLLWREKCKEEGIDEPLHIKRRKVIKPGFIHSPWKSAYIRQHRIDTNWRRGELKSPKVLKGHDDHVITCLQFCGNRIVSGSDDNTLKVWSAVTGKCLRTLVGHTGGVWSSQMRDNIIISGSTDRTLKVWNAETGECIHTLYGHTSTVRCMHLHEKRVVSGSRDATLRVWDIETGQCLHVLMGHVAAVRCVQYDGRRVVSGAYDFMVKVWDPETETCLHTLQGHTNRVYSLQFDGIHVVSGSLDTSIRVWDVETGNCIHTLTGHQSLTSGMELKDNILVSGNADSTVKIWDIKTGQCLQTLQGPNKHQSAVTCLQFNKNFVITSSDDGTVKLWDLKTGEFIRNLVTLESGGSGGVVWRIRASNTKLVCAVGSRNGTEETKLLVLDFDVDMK
GPR151 activ: activators of human GPR151; Q8TDV0; PathHunter beta-arrestin GPR151 cells, luminescence; activation, % at 11.2 µM; 1% of 650,000 active; in the data active = activation above about 4.9%;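 also: 0% = median of compound wells and 100% = cells with positive control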
MITF inh: human MITF inhibition, primary screen; O75030; AlphaScreen MITF homodimerization, bead proximity signal; inhibition, % at 2.6 µM; 0.91% of 650,000 active; in the data active = inhibition above about 50%;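 also: 0% = vehicle wells with protein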
TEAD-YAP block: TEAD-YAP interaction inhibition; HEK-TIYL cells, TEAD-Gal4/YAP UAS-luciferase luminescence; inhibition, % at 9.12 µM; 1.4% of 640,000 active; in the data active = inhibition above about 32%;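 also: 0% = median of test compound wells and 100% = reference inhibitor wells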
GPR151 confirm: human GPR151 activation, confirmation screen | 6,700 tested, under 10 active | shares compounds with GPR151 activ | activation, % at 11.2 µM | GPR151 PathHunter beta-arrestin cells, luminescence, 90 min; % of EA-reagent control over plate median;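 active = mean percent activation across replicates above the confirmation screen cutoff of 4.91%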
GPR119 counter: GPR119 activation, counter-screen for GPR151 activators. shares compounds with GPR151 activ. AID 1508611. GPR119 PathHunter beta-arrestin cells, luminescence, 90 min; 0 = compound-well median, 100 = enzyme-acceptor control. 0.3% of 6,700 active. activation, % at 11.2 µM;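 active = mean percent activation in the counterscreen above 29.09%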;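 also: counterscreen on off-target GPR119 to flag nonselective hits from the GPR151 activator screen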
Numbers without * were called inactive; . = no result given; ! = not active in a repeat. Sampled rows, rich in hits. Any-hit rate of the full collection: about 3.5%.

SMILES	FBW7 activator	GPR151 activ	MITF inh	TEAD-YAP block	GPR151 confirm	GPR119 counter
CN1C(=O)[C@H]2CN(CCc3ccccc3)CCN2C(=O)[C@@H]1Cc1ccccc1	0	2	13	-4	.	.
c1ccc(N2CCN(c3nnc(SCc4ccccn4)s3)CC2)cc1	0	5.4*	-3	-40	-1	-9
c1cc(NCCN2CCOCC2)nc(-c2ccc(N3CCOCC3)nc2)n1	0	6.1*	11	6	0	3
CCOc1ccc(-n2c(=S)sc3c2nc(SCC(=O)NCc2ccccc2)n2c4ccccc4nc32)cc1	0	0	-1	4	.	.
CC(C)n1nnnc1C(c1ccccc1F)N1CCN(c2ccccc2)CC1 (stereo not given)	0	6.0*	-1	2	0	10
Cc1ccccc1COc1cccc2ccc(N3CCN(C(=O)c4ccco4)CC3)nc12	0	2	3	16	.	.
CN(C)c1ccc(NC2=CC(=O)N(Cc3ccco3)C2=O)cc1	0	5.1*	37	-1	0	-9
CCc1ccc(OCC(=O)NCc2cccs2)cc1	0	0	1	-22	.	.
CC(=O)Nc1ccc(-c2csc(NCc3ccccc3)n2)cc1	0	2	8	-33	.	.
CC(=O)C1=C(C)N(Cc2ccccc2)C(=O)N[C@H]1c1cccc(F)c1	0	6.9*	27	.	0	8
Cc1ccc(NC(=O)c2ccc(NCc3ccc(F)cc3)c([N+](=O)[O-])c2)c(C)c1	0	-1	12	19	.	.
O=C1NC(=O)/C(=C\c2ccc(OCc3ccc(Cl)cc3)c(Br)c2)N1	0	0	-11	-11	.	.
O=C(Nc1ccc2oc(-c3cccc(I)c3)nc2c1)c1ccc(-c2cccc([N+](=O)[O-])c2)o1	0	-1	-6	2	.	.
COc1ccc(/C=C/C(=O)N2CCC(n3c(C4CCC4)nc4cccnc43)CC2)cc1OC	0	-1	4	4	.	.
COc1cc2nc3sc(NCc4ccc5c(c4)OCO5)nn3c(=O)c2cc1OC	0	1	-2	2	.	.
CCOc1ccc(CC(=O)Nc2c(C(=O)OC)oc3ccc(Br)cc23)cc1OCC	0	-2	15	-2	.	.
CC(C)N1CCC(N2CCN(Cc3cccc4ccccc34)CC2CCO)CC1 (stereo not given)	0	0	11	-2	.	.
O=C(CCOc1ccccc1)Nc1ccnn1C1CCN(C(=O)CCc2ccccc2)CC1	0	5.7*	1	-6	0	5
CCn1c(=N)c(C(=O)NCCOC)cc2c(=O)n3cccc(C)c3nc21	0	-1	8	14	.	.
COc1ccc(CN2CCN(C3CCCC(C)C3)CC2)c(OC)c1 (stereo not given)	0	0	33	6	.	.
CC(C)CCn1c(=O)c2sccc2n2c(CCCC(=O)NC3CC3)nnc12	0	5.0*	4	6	1	1
O=C(COc1ccc([N+](=O)[O-])cc1)Nc1cc(C(F)(F)F)ccc1N1CCOCC1	0	1	-14	-12	.	.
Cc1ccc([N+](=O)[O-])cc1N/N=C/c1cc([N+](=O)[O-])ccc1O	0	1	-2	4	.	.
COC(=O)N1CCC(C(=O)N(C)C(c2ccc(OC)cc2)c2ccccn2)CC1 (stereo not given)	0	-1	-4	-1	.	.
CC(Oc1cccc(Cl)c1)C(=O)N/N=C/c1ccccc1O (stereo not given)	0	6.6*	5	8	0	2
SMILES	FBW7 activator	GPR151 activ	MITF inh	TEAD-YAP block	GPR151 confirm	GPR119 counter
O=C(CSc1ccccc1)Nc1cccc([N+](=O)[O-])c1	0	0	21	-21	.	.
CC1(C)CC2CC(C)(CN2C(=O)COC(=O)/C(C#N)=C/c2ccc3c(c2)OCO3)C1 (stereo not given)	0	6.1*	2	2	-1	-13
CCc1ccc2[nH]c3nc(N/N=C/c4ccc(O)cc4)nnc3c2c1	0	2	-2	-5	.	.
CCCC(=O)Nc1cccc(Oc2ccc3c(c2)C(=O)NC3=O)c1	0	6.0*	-9	-4	-1	-8
CC(C)c1ccc(C2C(C#N)=C(N)OC(N)=C2C#N)cc1	0	0	-7	-2	.	.
CCCc1cc(=O)[nH]c(SCC(=O)Nc2cc3c(cc2C(C)=O)OCO3)n1	0	6.3*	-7	-4	0	-4
CC(=O)NC1C(Oc2cc(C)ccc2C)OC2COC(C)(C)OC2C1O (stereo not given)	0	13*	4	-4	1	7
Cc1ccc(NC(=O)c2cc(S(=O)(=O)N3CCCCCC3)ccc2F)cc1Cl	0	6.2*	-7	-12	1	-10
C=CCN1C(=O)/C(=C\c2ccc(C(=O)O)cc2)S/C1=N/c1nnc(CC)s1	0	1	6	1	.	.
O=C(N/N=C\c1c[nH]c2ccccc12)c1ccc(O)cc1	0	0	1	-3	.	.
Cc1cc(Cl)ccc1OC(C)C(=O)Nc1c(C)n(C)n(-c2ccccc2)c1=O (stereo not given)	0	1	-6	9	.	.
COc1ccc(-c2cc3nc(C)c(C)c(Cl)n3n2)cc1	0	3	-3	3	.	.
COc1ccc(Cc2nnc(SCC(=O)Nc3ccc(F)cc3)o2)cc1	0	0	-2	2	.	.
Cc1cc(C(=O)N2CCOCC2)n(CC(=O)Nc2ccc(C)c(Cl)c2)n1	1	1	16	-7	.	.
Cc1ccc(S(=O)(=O)/N=c2\sc(C3=c4ccccc4=NC3=O)c(O)n2C)cc1	0	6.8*	5	13	0	-1
CCOc1ccc(C2NC(=S)NC3=C2C(=O)CCC3)cc1 (stereo not given)	1	5.8*	12	2	0	1
COc1ccc(C(=O)Nc2ccc(C(=O)NCCc3ccccc3)cc2)cc1	0	5.2*	9	-6	0	-4
COc1ccc(CCNC2CC(=O)N(c3ccccc3)C2=O)cc1 (stereo not given)	0	5.8*	0	6	0	4
O=C(CC1OCCN(Cc2ccccc2)C1=O)Nc1ccc2c(c1)OCO2 (stereo not given)	0	9.9*	21	3	1	14
COc1ccc(Nc2nnc(Cc3ccccc3Cl)c(=O)[nH]2)c(OC)c1	0	6.4*	-1	5	1	12
CS(=O)(=O)c1ccc(C(=O)NCC23CC4CC(CC(C4)C2)C3)cc1[N+](=O)[O-]	0	1	3	-13	.	.
O=C(c1ccc(Br)cc1)C1C2C(=O)C3OCC(O3)C12 (stereo not given)	0	8.0*	-4	-23	1	14
O=C(COc1ccc(C(=O)N2CCN(CCc3ccccc3)CC2)cc1)C1CC1	0	5.1*	15	3	-1	7

Screens from PubChem.
